# According to the supplement of paper PMC8728848:
# Shown is part of a subset that was picked to be rich in the strongest signals.
# B1: AntigenI/IIA3VP1 (Streptococcus mutans), C9E3B4 (protein)
# chain: AANEADYQAKLTAYQTELARVQKANADAKAAYEAAVAANNAANAALTAENTAIKKRNADAKADYEAKLAKYQADLAKYQKDLADYPVKLKAYEDEQASIKAALAELEKHKNEDGNLTEPSAQNLVYDLEPNANLSLTTDGKFLKASAVDDAFSKSTSKAKYDQKILQLDDLDITNLEQSNDVASSMELYGNFGDKAGWSTTVSNNSQVKWGSVLLERGQSATATYTNLQNSYYNGKKISKIVYKYTVDPKSKFQGQKVWLGIFTDPTLGVFASAYTGQVEKNTSIFIKNEFTFYDEDGKPINFDNALLSVASLNREHNSIEMAKDYSGKFVKISGSSIGEKNGMIYATDTLNFKQGEGGSRWTMYKNSQAGSGWDSSDAPNSWYGAGAIKMSGPNNYVTVGATSATNVMPVSDMPVVPGKDNTDGKKPNIWYSLNGKIRAVNVPKVTKEKPTPPVKPTAPTKPTYETEKPLKPAPVAPNYEKEPTPPTRLEHHHHHH
# Assays:
# Experiment in all cases: glycan array binding signal (z-score within array); higher = stronger binding
# Conditions in all cases: glycan notation: IUPAC condensed, linker removed
# [1] = target: Gal(b1-4)GlcNAc(b1-3)Gal(b1-4)GlcNAc(b1-6)[Gal(b1-3)]GalNAc
# Summary of the method: (§1)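 From the Consortium for Functional Glycomics database, 3228 arrays were curated, keeping only those whose protein sequence was available. Binding is given as a within-array Z-score averaged across arrays sharing a protein sequence and across linkers. Negative Z-scores can be read as non-binding.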
# [2] = target: Gal3S(b1-4)[Fuc(a1-3)]Glc6S
# Summary of the method: as §1
# Gal6P(b1-4)GlcNAc = target: Gal6P(b1-4)GlcNAc
# Summary of the method: as §1
# GalNAc(a1-3)GalNAc = target: GalNAc(a1-3)GalNAc
# Summary of the method: as §1
# GalNAc(b1-3)GalNAc = target: GalNAc(b1-3)GalNAc
# Summary of the method: as §1
# GalNAc(b1-3)GlcNAc = target: GalNAc(b1-3)GlcNAc
# Summary of the method: as §1
# [3] = target: GalNAc(b1-4)GlcNAc(b1-2)Man(a1-3)[GalNAc(b1-4)GlcNAc(b1-2)Man(a1-6)]Man(b1-4)GlcNAc(b1-4)GlcNAc
# Summary of the method: as §1
# GlcA(b1-3)GlcNAc = target: GlcA(b1-3)GlcNAc
# Summary of the method: as §1
# [4] = target: GlcNAc(b1-2)[GlcNAc(b1-4)]Man(a1-3)[GlcNAc(b1-4)][GlcNAc(b1-2)Man(a1-6)]Man(b1-4)GlcNAc(b1-4)GlcNAc
# Summary of the method: as §1
# [5] = target: GlcNAc(b1-3)Gal(b1-4)GlcNAc(b1-3)Gal(b1-4)GlcNAc(b1-3)Gal(b1-4)GlcNAc(b1-3)Gal(b1-4)GlcNAc(b1-2)Man(a1-3)[GlcNAc(b1-3)Gal(b1-4)GlcNAc(b1-3)Gal(b1-4)GlcNAc(b1-3)Gal(b1-4)GlcNAc(b1-3)Gal(b1-4)GlcNAc(b1-2)Man(a1-6)]Man(b1-4)GlcNAc(b1-4)[Fuc(a1-6)]GlcNAc
# Summary of the method: as §1
# Kdn(a2-6)Gal(b1-4)GlcNAc = target: Kdn(a2-6)Gal(b1-4)GlcNAc
# Summary of the method: as §1
# [6] = target: Man(a1-2)Man(a1-3)[Man(a1-2)Man(a1-6)]Man
# Summary of the method: as §1
# [7] = target: Man(a1-2)Man(a1-6)[Man(a1-3)]Man(a1-6)[Man(a1-2)Man(a1-2)Man(a1-3)]Man(b1-4)GlcNAc(b1-4)GlcNAc
# Summary of the method: as §1
# [8] = target: Neu5Ac(a2-3)Gal(b1-3)GalNAc(b1-3)Gal(a1-4)Gal(b1-4)Glc
# Summary of the method: as §1
# [9] = target: Neu5Ac(a2-3)Gal(b1-4)GlcNAc(b1-2)Man
# Summary of the method: as §1
# [10] = target: Neu5Ac(a2-3)Gal(b1-4)GlcNAc(b1-3)Gal(b1-4)GlcNAc(b1-3)[Neu5Ac(a2-3)Gal(b1-4)GlcNAc(b1-3)Gal(b1-4)GlcNAc(b1-6)]GalNAc
# Summary of the method: as §1
# [11] = target: Neu5Ac(a2-3)Gal(b1-4)GlcNAc(b1-3)Gal(b1-4)GlcNAc(b1-6)[Gal(b1-3)]GalNAc
# Summary of the method: as §1
# [12] = target: Neu5Ac(a2-3)Gal(b1-4)GlcNAc6S
# Summary of the method: as §1
# [13] = target: Neu5Ac(a2-3)Gal6S(b1-4)GlcNAc
# Summary of the method: as §1
# Neu5Ac(a2-3)GalNAc = target: Neu5Ac(a2-3)GalNAc
# Summary of the method: as §1
# [14] = target: Neu5Ac(a2-6)Gal(b1-3)GlcNAc(b1-3)[Gal(b1-4)GlcNAc(b1-6)]Gal(b1-4)Glc
# Summary of the method: as §1
# [15] = target: Neu5Ac(a2-6)Gal(b1-4)GlcNAc(b1-2)[Neu5Ac(a2-6)Gal(b1-4)GlcNAc(b1-4)]Man(a1-3)[GlcNAc(b1-4)][Neu5Ac(a2-6)Gal(b1-4)GlcNAc(b1-4)Man(a1-6)]Man(b1-4)GlcNAc(b1-4)GlcNAc
# Summary of the method: as §1
# [16] = target: Neu5Ac(a2-6)Gal(b1-4)GlcNAc(b1-2)[Neu5Ac(a2-6)Gal(b1-4)GlcNAc(b1-6)]Man(a1-6)[Neu5Ac(a2-6)Gal(b1-4)GlcNAc(b1-2)Man(a1-3)][GlcNAc(b1-4)]Man(b1-4)GlcNAc(b1-4)GlcNAc
# Summary of the method: as §1
# [17] = target: Neu5Ac(a2-6)Gal(b1-4)GlcNAc(b1-3)Gal(b1-3)GlcNAc
# Summary of the method: as §1
# [18] = target: Neu5Ac(a2-8)Neu5Ac(a2-3)Gal(b1-3)GalNAc(b1-4)[Neu5Ac(a2-8)Neu5Ac(a2-3)]Gal(b1-4)Glc
# Summary of the method: as §1
# [19] = target: Neu5Gc(a2-3)Gal(b1-3)[Fuc(a1-4)]GlcNAc
# Summary of the method: as §1
binder,measurement,setting,value
B1,glycan array binding signal (z-score),[1],-0.398
same,glycan array binding signal (z-score),[2],3.68
same,glycan array binding signal (z-score),Gal6P(b1-4)GlcNAc,-1.28
same,glycan array binding signal (z-score),GalNAc(a1-3)GalNAc,0.327
same,glycan array binding signal (z-score),GalNAc(b1-3)GalNAc,1.37
same,glycan array binding signal (z-score),GalNAc(b1-3)GlcNAc,-0.475
same,glycan array binding signal (z-score),[3],-0.868
same,glycan array binding signal (z-score),GlcA(b1-3)GlcNAc,-0.575
same,glycan array binding signal (z-score),[4],-1.35
same,glycan array binding signal (z-score),[5],3.23
same,glycan array binding signal (z-score),Kdn(a2-6)Gal(b1-4)GlcNAc,-1.05
same,glycan array binding signal (z-score),[6],-0.805
same,glycan array binding signal (z-score),[7],0.975
same,glycan array binding signal (z-score),[8],0.492
same,glycan array binding signal (z-score),[9],0.921
same,glycan array binding signal (z-score),[10],0.324
same,glycan array binding signal (z-score),[11],-0.29
same,glycan array binding signal (z-score),[12],-0.627
same,glycan array binding signal (z-score),[13],-0.68
same,glycan array binding signal (z-score),Neu5Ac(a2-3)GalNAc,-1.05
same,glycan array binding signal (z-score),[14],0.439
same,glycan array binding signal (z-score),[15],1.05
same,glycan array binding signal (z-score),[16],0.993
same,glycan array binding signal (z-score),[17],-1.1
same,glycan array binding signal (z-score),[18],-0.035
same,glycan array binding signal (z-score),[19],-0.885
